Bead autofluor: flagged as autofluorescent in microsphere protease counterscreen | compound autofluorescence counterscreen, microsphere flow cytometry; hits give high values | fluorescence intensity (no concentration beside the values) | 360,000 compounds, 3.1% hits | AID 624483; in the data active = fluorescence intensity above about 16000; inconclusive = no clear call, values can overlap the other calls
BoNT-F LC inh: BoNT F light chain protease inhibition; Multiplex microsphere protease cleavage assay, flow cytometry; inhibition, % at 10 µM; 360,000 compounds, 0.22% hits; AID 588497; in the data active = inhibition above about 35%, passing the limit was not always enough; inconclusive = no clear call, values can overlap the other calls; also: plate controls were buffer without enzyme for full effect and enzyme alone for no effect
SARS 3CLpro inh: SARS-CoV 3CLpro protease inhibition; P0C6X7; recombinant SARS-CoV 3CLpro, quenched FRET peptide cleavage; inhibition, % at 6 µM; 290,000 compounds, 0.14% hits; in the data active = inhibition above about 12%
Anthrax LF inh2: anthrax lethal factor protease inhibition. 360,000 compounds, 0.12% hits. P15917. multiplex microsphere protease cleavage assay, LF. AID 588501. inhibition, % at 10 µM; also: plate controls were buffer without enzyme for full effect and enzyme alone for no effect
BoNT A protease: inhibitors of Botulinum neurotoxin A light chain protease. 360,000 compounds, 0.17% hits. inhibition, % at 10 µM. multiplex microsphere protease substrate cleavage, flow cytometry; also: plate controls were buffer without enzyme for full effect and enzyme alone for no effect
DUSP3 inh: blocks human VHR1 dual specificity phosphatase; recombinant VHR phosphatase, pNPP absorbance; P51452; 290,000 compounds, 0.52% hits; inhibition, % at 13.3 µM; in the data active = inhibition above about 50%
Target sequence (P51452 whole entry, looked up): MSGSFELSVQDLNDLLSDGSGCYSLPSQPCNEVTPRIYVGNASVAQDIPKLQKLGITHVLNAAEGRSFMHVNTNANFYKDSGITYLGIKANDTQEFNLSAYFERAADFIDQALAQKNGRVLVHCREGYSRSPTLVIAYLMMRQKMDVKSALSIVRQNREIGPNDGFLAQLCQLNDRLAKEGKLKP
Starred values were filed as active, the others as inactive; ? = inconclusive; nt = no result shown. Sampled rows, rich in hits. Any-hit rate of the full collection: about 3.9%. Rule as the data show it, unless noted: active = inhibition above about 30%; inconclusive = no clear call, values can overlap the other calls; inactive = below that.

SMILES	Bead autofluor	BoNT-F LC inh	SARS 3CLpro inh	Anthrax LF inh2	BoNT A protease	DUSP3 inh
COc1ccc(CCN2C(=O)c3cccc4cccc(c34)C2=O)cc1OC	17334*	10	-7	-17	11	14
COc1ccc(NC(=O)c2sc(=O)n(Cc3ccc4ccccc4c3)c2C)cc1OC	4845	-2	nt	2	0	nt
Cc1sc(-n2c(C)cc(C=C3C(=O)NC(=O)NC3=O)c2C)c(C#N)c1C	nt	nt	10	nt	nt	3
CSc1ccc(S(=O)(=O)NCc2ccccc2)cc1	22207*	2	0	0	1	13
CCCSc1nc2c(c(=O)[nH]c(=O)n2C)n1Cc1ccccc1	4071	-3	1	12	-3	-17
C=C(C)COc1ccc2oc(C)c(C(=O)OCCOC)c2c1	24480*	-4	-1	-4	?	19
NC(=O)c1sc2nc(N3CCCCC3)c3c(c2c1N)CCCC3	16416*	-3	2	4	0	-10
Fc1ccc(CN2CCCCCC2)c(F)c1	22437*	3	-1	-1	1	-6
CCOC(=O)CSc1nnc(CNC(=O)c2ccc(S(=O)(=O)N3CCOCC3)cc2)n1C	1902	-7	1	-3	-1	2
C=CCn1c(=O)c2c3c(sc2n2c(Nc4ccc(OC)cc4)nnc12)CCCC3	3719	5	1	-5	-1	6
Nc1nonc1-n1nnc(C(=O)N/N=C/c2ccccc2Cl)c1COc1ccc(F)cc1	4328	?	-1	-10	1	0
Cc1ccc(SCC(=O)Nc2nnc(C(C)(C)C)s2)cc1	3017	22	1	-1	2	54*
COc1ccc(CC(=O)n2nc(-c3ccc(Cl)cc3)nc2NCc2ccco2)cc1	24639*	-6	3	-5	?	21
COc1ccc(CC(=O)Nc2ccc(N3CCCC3)c(C)c2)cc1	6473	-18	-6	-4	0	50*
CCOc1ccc(-c2cn[nH]c2N)cc1	23738*	-4	6	0	0	0
COc1cccc(CNc2ncc(Br)cc2Br)c1O	3394	1	7	0	0	14
O=C(O)c1ccccc1C(=O)N1CCN(c2cccc(Cl)c2)CC1	3671	-32	-2	-5	-3	-5
O=C(CCS(=O)(=O)c1ccc(F)cc1)N1CCN(c2ccccc2)CC1	5110	3	nt	-3	3	nt
O=S(=O)(c1ccccc1)c1cnn(-c2ccccc2)c1-c1ccc(Cl)cc1	22953*	-2	6	-2	?	21
CN(C)S(=O)(=O)c1cc(NC(=O)Cn2ccsc2=N)ccc1Cl	6805	2	1	-6	2	37
COc1ccccc1NS(=O)(=O)c1ccc(NC(C)=O)cc1	18703*	0	-5	-5	1	11
O=C(NCc1cccnc1)c1ccccn1	22039*	2	-5	1	2	13
CCOC(=O)c1c(C)c(C(=O)NCCCN2CCCC2=O)c(C)n1CC	22714*	0	-2	0	2	19
Cn1c(=O)[nH]c(=O)c2c1nc(N1CCCCCC1)n2CCSc1nc2ccccc2o1	6988	-1	0	-11	-2	7
CC(C)CCn1c(N2CCN(Cc3ccccc3)CC2)nc2c1c(=O)[nH]c(=O)n2C	nt	nt	4	nt	nt	18
SMILES	Bead autofluor	BoNT-F LC inh	SARS 3CLpro inh	Anthrax LF inh2	BoNT A protease	DUSP3 inh
Cc1ccc(C)c(OCCCCn2ccnc2)c1	10363	0	-3	2	0	39
CC(C)(C)C(=O)NC(=C(Cl)Cl)P(=O)(O)O	24171*	-5	3	-3	-3	27
COc1ccc(-c2nc(CS(=O)CC(=O)N3CCCC3)c(C)o2)cc1 (stereo not drawn)	5246	-4	3	0	0	24
COc1cccc(/C=N/n2c(CO)nc3ccccc32)c1OC	21345*	6	0	1	?	3
S=c1[nH]nc(-c2ccc3ccccc3n2)n1-c1cc(Cl)cc(Cl)c1	2502	-14	1	-2	-1	55*
C=CCN1C(=O)c2cccc3c(N4CCCCC4)ccc(c23)C1=O	6017	14	3	15	30*	36
